From PubChem BioAssay
Most compounds without a hit are left out; they make up all but 4.1% or so of the library.
PglD inh – C. jejuni PglD acetyltransferase inhibitors, primary screen, biochemical, DTNB colorimetric, single point | purified PglD enzyme, DTNB colorimetric CoA detection | inhibition, % at 12.5 µM | actives 0.098% (n = 360,000) | AID 602405, 2012; in the data active means inhibition above about 16%, passing the limit was not always enough
ALR H2O2 inh – inhibitors of human ALR sulfhydryl oxidase, primary screen, biochemical, H2O2 detection, HRP-luminol luminescence, single point; FAD-linked sulfhydryl oxidase ALR (Homo sapiens), P55789; purified ALR, DTT oxidation; inhibition, % (no concentration beside the values); actives 3.8% (n = 290,000); AID 485317, 2010;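 active means mean replicate inhibition above about 79%, with every replicate also reaching it, limit read from the data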
CASP6 VEID inh – human caspase-6 inhibitors, primary screen, biochemical, VEID-R110 fluorescence, single point, set 2. P55212. purified caspase-6, Z-VEID-R110 cleavage fluorescence. inhibition, % at 12.5 µM. actives 0.53% (n = 350,000). AID 686996, 2013;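 active means mean inhibition across replicates at least about 35%, with every replicate also reaching that limit, limit read from the data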;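 further: 0% = median of neutral control wells and 100% = no fluorescence left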
NSD2 inh – NSD2 histone methyltransferase inhibitors, primary screen, biochemical, AlphaScreen, single concentration, set 2 | Histone-lysine N-methyltransferase NSD2 (Homo sapiens), O96028 | NSD2 peptide methylation, 120 min | inhibition, % at 12.5 µM | actives 0.54% (n = 310,000); in the data active means inhibition above about 50%
HIV Env fusion – inhibitors of HIV-1 Env-driven cell-cell fusion, primary screen, HeLa-JRFL effector, CEM21 target cells, luciferase; inhibition, % at 12.3 µM; actives 1.1% (n = 360,000);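 active means mean replicate inhibition score of at least 50 and every replicate individually at or above 50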;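 further: 0% = plate neutral controls and 100% = maraviroc near 300 nM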
F508del corr – F508del CFTR correction, initial screen, CFBE line, single point | actives 0.36% (n = 350,000) | CFBE cells, YFP halide quenching; stimulated with forskolin plus potentiator P3; % fluorescence drop versus neutral controls | activity (quench increase), % at 7.58 µM | AID 720511, 2013;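 active means mean added fluorescence quench of at least 8% versus neutral control, with both replicates also reaching 8%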;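 further: cells transiently co-express mutant CFTR-F508del with the halide-sensitive YFP; corrector assay measuring rescue of mutant channel to the surface after 24 h compound exposure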
AlphaScreen art – AlphaScreen signal interference with preloaded methylated product, dose response, artefact control for NSD2 inhibitor project, biochemical, cherry-picked samples. shares compounds with NSD2 inh. AlphaScreen artifact counterscreen, preloaded methylated H4 peptide. AC35, µM (top dose mostly 10 µM), without a hit: top-dose activity change, negative = signal loss. actives 9.4% (n = 1,500); call rule not given here
An asterisk follows results filed as active; ? = inconclusive; nt = no result shown; [ ] = dose if it differs, or a comment.

SMILES | PglD inh | ALR H2O2 inh | CASP6 VEID inh | NSD2 inh | HIV Env fusion | F508del corr | AlphaScreen art
CCOc1ccccc1NCc1nnc(-c2ccccc2)o1 | 10 | 66 | 11 | 66* | 9 | -3 | -2%
Cc1noc(C)c1NC(=O)N(C)C[C@@H]1Oc2ccc(NC(=O)NC(C)C)cc2CC(=O)N([C@@H](C)CO)C[C@@H]1C | 0 | nt | -1 | nt | -6[16.7 µM] | -1 | nt
Cc1noc(C)c1NC(=O)Nc1ccc2c(c1)C(=O)N([C@@H](C)CO)C[C@H](C)[C@H](CN(C)Cc1ccc(C(F)(F)F)cc1)O2 | -12 | nt | 3 | nt | -24[16.7 µM] | 2 | nt
Cc1ccc(NC(=O)CCn2c(=O)oc3ccccc32)cc1 | 0 | -2 | nt | 55* | -73 | nt | -1%
Nc1nc(O)c(Sc2ccccc2[N+](=O)[O-])c(=O)[nH]1 | 1 | -7 | 8 | 54* | -4 | 0 | -6%
ClN=C1C=CC=CC1=NCl | nt | nt | nt | 108* | nt | nt | -3%
COc1ccc(NC(=O)Nc2ccc3c(c2)C(=O)N([C@@H](C)CO)C[C@@H](C)[C@H](CN(C)Cc2ccccc2)OCCCC[C@@H](C)O3)cc1 | -1 | nt | 0 | nt | -4[16.7 µM] | 0 | nt
O=C(NC(=S)Nc1ccccc1O)c1cccnc1 | -3 | 28 | 2 | 28 | -12 | 3 | nt
CC1CCN(S(=O)(=O)c2cccc(-c3csc(-c4cccnc4)n3)c2)CC1 | nt | -24 | nt | 0 | nt | nt | nt
CCCNC(=O)C[C@H]1C[C@@H]2c3cc(NS(=O)(=O)c4ccc(OC)cc4)ccc3O[C@@H]2[C@@H](CO)O1 | 13 | nt | nt | nt | 0[16.7 µM] | 1 | nt
CCC(=O)N1CC2(C1)CN(C(=O)Nc1ccccc1F)[C@H](CO)c1c2c2ccc(OC)cc2n1C | nt | nt | 5 | nt | nt | -3 | nt
C[C@@H]1CCCCO[C@@H](CN(C)CC2CC2)[C@@H](C)CN([C@H](C)CO)C(=O)c2cc(NC(=O)Cc3ccccc3)ccc2O1 | 5 | nt | 1 | nt | -17[16.7 µM] | 0 | nt
Cn1c(NCc2ccccc2)nc2cc(-c3ccccc3)sc2c1=O | 4 | nt | 2 | -2 | 3 | 3 | nt
O=C(O)CSc1cc(NS(=O)(=O)c2ccc(Br)cc2)c2ccccc2c1O | -1 | 19 | 95* | 107* | -3 | 1 | -6%
Cc1ccc(Cl)c(OCC(=O)Nc2cc(S(=O)(=O)N3CCOCC3)ccc2N2CCCC2)c1 | -4 | 5 | 1 | 73* | nt | 1 | -4%
CCC(C)NCCCOc1cc(Cl)ccc1Cl (stereo unspecified) | -1 | -11 | nt | 52* | -47 | nt | -1%
COc1ccc(CN(C(=O)CN2C(=O)NC3(CCC(C)CC3)C2=O)C(C)Cc2cccs2)cc1 (stereo unspecified) | -1 | -4 | 3 | 55* | nt | 0 | -7%
O=C(Cn1c(=O)oc2cc(S(=O)(=O)N3CCCCC3)ccc21)N1CCc2ccccc21 | 2 | nt | 2 | nt | -20 | 1 | nt
COc1cc(NC(=O)CCn2c(=O)oc3ccccc32)cc(OC)c1OC | 6 | -20 | 4 | 51* | -1 | 1 | 3%
C=CCNC1=C(Cl)C(=O)c2ccccc2C1=O | 4 | -58 | nt | 92* | -17 | -1 | -16%
COc1ccc2c3c([nH]c2c1)[C@@H](CO)N(Cc1nccs1)CC31CCN(Cc2cncnc2)CC1 | nt | nt | nt | nt | nt | 0 | nt
O=C(O)C(c1ccccc1)N1C(=O)/C(=C\c2ccc(O)c(O)c2)SC1=S (stereo unspecified) | nt | 99* | 35 | 105* | 15 | -2 | 7.6µM*
Cc1cc(C)c(NC(=S)N(C)C)cc1C | -142 | -3 | 5 | 56* | -12 | -4 | 2%
COc1ccc(CNC(=O)CCCn2nc(C)c([N+](=O)[O-])c2C)cc1OC | nt | nt | -3 | 86* | -36 | -1 | 8%
O=C(Cc1ccccn1)NCC[C@@H]1CC[C@@H](NS(=O)(=O)c2ccc(F)cc2)[C@H](CO)O1 | 1 | nt | 0 | nt | 6[16.7 µM] | 1 | nt
SMILES | PglD inh | ALR H2O2 inh | CASP6 VEID inh | NSD2 inh | HIV Env fusion | F508del corr | AlphaScreen art
COc1cccc(-c2nc(CS(=O)(=O)CC(=O)N3CCCCC3)c(C)o2)c1 | -2 | -7 | 0 | -2 | 4 | -2 | nt
Cc1c(NC(=O)C2CCCN2S(=O)(=O)c2cccc3nsnc23)cccc1C(=O)O (stereo unspecified) | 5 | -15 | 2 | nt | 12 | 0 | nt
O=c1[nH]n2c(=O)c3c([nH]c2c1N=Nc1cccc(C(F)(F)F)c1)CCCC3 | -6 | 97* | nt | 125* | -34 | nt | -8%
Cc1noc(C)c1NC(=O)N(C)C[C@H]1Oc2ccc(NC(=O)Cc3cn(C)c4ccccc34)cc2C(=O)N([C@@H](C)CO)C[C@@H]1C | 1 | nt | 0 | nt | nt | -1 | nt
C[C@@H]1CN([C@@H](C)CO)S(=O)(=O)c2ccc(-c3ccccc3)cc2O[C@@H]1CN(C)C(=O)C1CC1 | nt | nt | nt | nt | 19[16.7 µM] | -2 | nt
Cc1ccccc1S(=O)(=O)NCC[C@H]1CC[C@H](NC(=O)Nc2cccc(Cl)c2)[C@H](CO)O1 | 2 | nt | 1 | nt | -3[16.7 µM] | -3 | nt
CCN(CC)CCCn1c(=S)[nH]c2ncccc2c1=O | -1 | 28 | nt | 55* | -93 | nt | -5%
COCC(=O)N(C)C[C@@H]1Oc2ncc(-c3cccc(OC)c3)cc2C(=O)N([C@H](C)CO)C[C@H]1C | -1 | nt | 3 | nt | -24[16.7 µM] | 1 | nt
COc1ccc(S(=O)(=O)N2C[C@H](O)COC[C@@H]3O[C@@H](CC(=O)NCc4ccc(Cl)c(Cl)c4)CC[C@H]32)cc1 | 1 | nt | 2 | nt | 6[16.7 µM] | 3 | nt
CCOc1ccc(NC(=O)CSc2nnc(CNC(=O)c3ccco3)o2)cc1 | nt | -1 | -1 | -1 | 14 | nt | nt
O=C1C(=C(I)I)c2ccccc2-c2ccccc21 | nt | nt | 24 | 131* | 43 | -4 | -16%
N#CC1C(=O)Nc2cccnc21 (stereo unspecified) | 4 | nt | 59* | 121* | -4 | -3 | 0%
c1ccc(-c2nc(N3CCOCC3)c3ccccc3n2)nc1 | 8 | 4 | nt | 64* | ? | nt | -7%
OCCNC(=S)Nc1ccc2nsnc2c1 | -5 | -34 | 6 | 96* | 0 | -4 | -3%
COc1cc(SC)ccc1C(=O)N1CCN(c2ccccc2F)CC1 | nt | -6 | 3 | 18 | -10 | -3 | nt
CCCCN1C(=O)C(=Nc2cccc3cnccc23)c2ccccc21 | nt | 18 | -4 | 74* | 19 | -1 | -1%
Cn1c(SCc2ccc(C(=O)Nc3nccs3)cc2)nnc1-c1ccccc1 | 1 | 39 | nt | -3 | nt | nt | nt
